From PubChem BioAssay (EPA / NIEHS) come the findings set out here.

Read-out in experiment [1]: flavin-containing dimethylaniline monooxygenases 3 (FMO3), FMO3 (gene 2328)
The experiment can be described thus: LTEA_HepaRG_FMO3: Life Technologies and Expression Analysis (LTEA) Assay for flavin-containing dimethylaniline monooxygenases 3 (FMO3) using HepaRG (AID 2283453). Conditions: mRNA level, 48 h; actives raise or lower the signal. The method, boiled down: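 Differentiated HepaRG cells in serum-free induction medium, exposed 48 h in duplicate to 8 half-log concentrations up to 100 uM in 0.5% DMSO. FMO3 mRNA by qRT-PCR, normalized to ACTB, GAPDH, POLR2A; bidirectional fit vs DMSO.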

Read-out in experiment [2]: Cytochrome P450 (CYP1A1), CYP1A1 (gene 1543)
Put plainly: LTEA_HepaRG_CYP1A1: Life Technologies and Expression Analysis (LTEA) Assay for Cytochrome P450 (CYP1A1) using HepaRG (AID 2283454). Conditions: mRNA level, 48 h; actives raise or lower the signal. The method, boiled down: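 CYP1A1 transcript levels measured by Fluidigm qRT-PCR against three housekeeping genes, 48 h after chemical dosing of human HepaRG cells (highest concentration 100 uM, half-log steps, 0.5% DMSO vehicle). Gain or loss of signal fitted relative to DMSO.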

Read-out in experiment [3]: CFLAR gene, CFLAR (gene 8837)
Put plainly: LTEA_HepaRG_CFLAR: Life Technologies and Expression Analysis (LTEA) Assay for CFLAR gene using HepaRG (AID 2283455). The conditions noted are these: mRNA level, 48 h; actives raise or lower the signal. The method, boiled down:
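Differentiated HepaRG cells in serum-free induction medium were exposed 48 h in duplicate to eight half-log concentrations up to 100 uM in 0.5% DMSO; mRNA measured by TaqMan qRT-PCR, normalized to ACTB, GAPDH, POLR2A; bidirectional fitting versus DMSO.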

Read-out in experiment [4]: Forkhead box O1 (FOXO1), FOXO1 (gene 2308)
The experiment can be described thus: LTEA_HepaRG_FOXO1: Life Technologies and Expression Analysis (LTEA) Assay for Forkhead box O1 (FOXO1) using HepaRG (AID 2283456). The conditions noted are these: mRNA level, 48 h; actives raise or lower the signal. The method, boiled down:
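Differentiated HepaRG cells, in serum-free induction medium with 0.5% DMSO, exposed 48 h in duplicate to 8-point half-log series from 100 uM. FOXO1 mRNA measured by TaqMan qRT-PCR, normalized to ACTB, GAPDH, POLR2A; bidirectional fit versus DMSO.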

Read-out in experiment [5]: Forkhead box O3 (FOXO3), FOXO3 (gene 2309)
Put plainly: LTEA_HepaRG_FOXO3: Life Technologies and Expression Analysis (LTEA) Assay for Forkhead box O3 (FOXO3) using HepaRG (AID 2283459). The conditions noted are these: mRNA level, 48 h; actives raise or lower the signal. The method, boiled down:
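Differentiated human HepaRG cells, 48 h post-plating, exposed in duplicate for 48 h in serum-free induction medium; 8-point half-log series from 100 uM in 0.5% DMSO. FOXO3 mRNA by TaqMan qRT-PCR, normalized to ACTB/GAPDH/POLR2A; bidirectional fit versus DMSO.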

Read-out in experiment [6]: ABC Transporter (ABCB1), ABCB1 (gene 5243)
The experiment can be described thus: LTEA_HepaRG_ABCB1: Life Technologies and Expression Analysis (LTEA) Assay for ABC Transporter (ABCB1) using HepaRG (AID 2283460). Conditions: mRNA level, 48 h; actives raise or lower the signal. In a few lines:
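HepaRG cells exposed in duplicate for 48 h in serum-free induction medium to eight half-log concentrations up to 100 uM in 0.5% DMSO. ABCB1 mRNA quantified by qRT-PCR, normalised to ACTB, GAPDH and POLR2A; fitted bidirectionally versus DMSO.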

Read-out in experiment [7]: growth arrest and DNA damage 45 (GADD45B), GADD45B (gene 4616)
The experiment can be described thus: LTEA_HepaRG_GADD45B: Life Technologies and Expression Analysis (LTEA) Assay for growth arrest and DNA damage 45 (GADD45B) using HepaRG (AID 2283461). The conditions noted are these: mRNA level, 48 h; actives raise or lower the signal. The method, boiled down:
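Transcript level quantified by Fluidigm TaqMan qRT-PCR with three housekeeping genes for normalization, analyzed for up- or down-regulation against 0.5% DMSO. HepaRG cultures dosed 48 h at eight half-log concentrations up to 100 uM, duplicates.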

Read-out in experiment [8]: ABC Transporter (ABCC3), ABCC3 (gene 8714)
The experiment can be described thus: LTEA_HepaRG_ABCC3: Life Technologies and Expression Analysis (LTEA) Assay for ABC Transporter (ABCC3) using HepaRG (AID 2283462). Conditions: mRNA level, 48 h; actives raise or lower the signal. The method, boiled down:
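Transcript level by TaqMan qRT-PCR, normalised to three housekeeping genes, fitted in both directions relative to vehicle. Chemicals tested in duplicate at eight half-log concentrations up to 100 uM for 48 h on HepaRG cells (0.5% DMSO).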

Read-out in experiment [9]: ABC Transporter (ABCB11), ABCB11 (gene 8647)
The experiment can be described thus: LTEA_HepaRG_ABCB11: Life Technologies and Expression Analysis (LTEA) Assay for ABC Transporter (ABCB11) using HepaRG (AID 2283463). Conditions: mRNA level, 48 h; actives raise or lower the signal. In a few lines:
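Differentiated human HepaRG cells in serum-free induction medium, dosed in duplicate for 48 h. Eight-point half-log series from 100 uM in 0.5% DMSO; ABCB11 mRNA by qRT-PCR, normalized to ACTB, GAPDH, POLR2A, fitted bidirectionally versus DMSO.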

Read-out in experiment [10]: ABC Transporter (ABCC2), ABCC2 (gene 1244)
Put plainly: LTEA_HepaRG_ABCC2: Life Technologies and Expression Analysis (LTEA) Assay for ABC Transporter (ABCC2) using HepaRG (AID 2283464). The conditions noted are these: mRNA level, 48 h; actives raise or lower the signal. In a few lines: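 Endpoint is ABCC2 transcript level from qRT-PCR, normalized to three housekeeping genes and fitted bidirectionally relative to DMSO. Human HepaRG cells received test chemical for 48 h at up to 100 uM (8 points, half-log steps, 0.5% DMSO), duplicate wells.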

Read-out in experiment [11]: Broad substrate specificity ATP-binding cassette transporter ABCG2 (Homo sapiens) (UniProt Q9UNQ0)
The experiment can be described thus: LTEA_HepaRG_ABCG2: Life Technologies and Expression Analysis (LTEA) Assay for ABC Transporter (ABCG2) using HepaRG (AID 2283465). The conditions noted are these: mRNA level, 48 h; actives raise or lower the signal. In a few lines: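 Differentiated HepaRG cells were exposed for 48 h in serum-free induction medium to 8 half-log concentrations, top 100 uM, in 0.5% DMSO. ABCG2 mRNA was measured by qRT-PCR, normalized to ACTB, GAPDH and POLR2A, with bidirectional fitting versus DMSO.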

Read-out in experiment [12]: ATP-citrate lyase (ACLY), ACLY (gene 47)
Put plainly: LTEA_HepaRG_ACLY: Life Technologies and Expression Analysis (LTEA) Assay for ATP-citrate lyase (ACLY) using HepaRG (AID 2283466). Conditions: mRNA level, 48 h; actives raise or lower the signal. The method, boiled down:
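Differentiated HepaRG cells exposed 48 h in serum-free induction medium to eight half-log concentrations up to 100 uM in 0.5% DMSO, duplicates. Transcript measured by Fluidigm TaqMan qRT-PCR, normalized to ACTB, GAPDH, POLR2A; bidirectional fit versus DMSO.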

Read-out in experiment [13]: Peroxisomal acyl-coenzyme A oxidase 1 (ACOX1) gene, ACOX1 (gene 51)
Put plainly: LTEA_HepaRG_ACOX1: Life Technologies and Expression Analysis (LTEA) Assay for Peroxisomal acyl-coenzyme A oxidase 1 (ACOX1) gene using HepaRG (AID 2283467). The conditions noted are these: mRNA level, 48 h; actives raise or lower the signal. In a few lines: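 HepaRG cells, plated 48 h then switched to serum-free induction medium, were exposed in duplicate for 48 h to 8-point half-log concentrations up to 100 uM in 0.5% DMSO. ACOX1 mRNA was measured by qRT-PCR, normalized to ACTB/GAPDH/POLR2A, and fitted bidirectionally versus DMSO.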

Read-out in experiment [14]: Alkaline Phosphatase, Placental (ALPP) gene, ALPP (gene 250)
Put plainly: LTEA_HepaRG_ALPP: Life Technologies and Expression Analysis (LTEA) Assay for Alkaline Phosphatase, Placental (ALPP) gene using HepaRG (AID 2283468). Conditions: mRNA level, 48 h; actives raise or lower the signal. In a few lines: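 ALPP transcript level, measured by qRT-PCR and normalized to three housekeeping genes (ACTB, GAPDH, POLR2A), after 48 h dosing of differentiated HepaRG in serum-free induction medium. Top concentration 100 uM with half-log dilutions (8 points, 0.5% DMSO, duplicates); bidirectional fitting relative to DMSO.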

Read-out in experiment [15]: Bcl-2 (BAD) gene, BAD (gene 572)
Put plainly: LTEA_HepaRG_BAD: Life Technologies and Expression Analysis (LTEA) Assay for Bcl-2 (BAD) gene using HepaRG (AID 2283469). Conditions: mRNA level, 48 h; actives raise or lower the signal. The method, boiled down: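 Differentiated HepaRG cells were exposed in duplicate in 0.5% DMSO for 48 h to eight-point half-log concentrations up to 100 uM. BAD mRNA was measured by Fluidigm TaqMan qRT-PCR, normalized to ACTB, GAPDH and POLR2A, and fitted bidirectionally against DMSO.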

Read-out in experiment [16]: Bcl-2 (BAX) gene, BAX (gene 581)
The experiment can be described thus: LTEA_HepaRG_BAX: Life Technologies and Expression Analysis (LTEA) Assay for Bcl-2 (BAX) gene using HepaRG (AID 2283470). The conditions noted are these: mRNA level, 48 h; actives raise or lower the signal. In a few lines:
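Differentiated HepaRG cells exposed 48 h in serum-free induction medium, eight half-log concentrations from 100 uM, in duplicate, 0.5% DMSO vehicle. BAX mRNA by TaqMan qRT-PCR, normalised to ACTB, GAPDH and POLR2A.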

Read-out in experiment [17]: catalase (CAT), CAT (gene 847)
The experiment can be described thus: LTEA_HepaRG_CAT: Life Technologies and Expression Analysis (LTEA) Assay for catalase (CAT) using HepaRG (AID 2283452). Conditions: mRNA level, 48 h; actives raise or lower the signal. The method, boiled down: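 HepaRG cells in serum-free induction medium, 0.5% DMSO vehicle, exposed 48 h in duplicate over 8 half-log concentrations from 100 uM. CAT mRNA measured by qRT-PCR, normalized to ACTB, GAPDH, POLR2A; bidirectional fit versus DMSO.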

Experiment [18] is described as follows: CEETOX_H295R_TESTO: CeeTox H295R High-throughput Steroidogenesis Assay for Testosterone (TESTO) (AID 2283457). The conditions noted are these: actives raise or lower the signal. The method, boiled down:
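Testosterone secreted into the medium over 48 h by H295R cells (maximum passage 10) was quantified by LC-MS/MS after MTBE extraction. Fitted in both directions against DMSO, with concentrations diluted until MTT viability was ≥70%.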

The source made the active and inactive calls. Rule for the calls: active = hit-call score of the fitted dose curve at least 0.9, where 1 is the maximum; inactive = score below 0.9.

Broad substrate specificity ATP-binding cassette transporter ABCG2 (Homo sapiens), sequence (Q9UNQ0 whole entry, looked up): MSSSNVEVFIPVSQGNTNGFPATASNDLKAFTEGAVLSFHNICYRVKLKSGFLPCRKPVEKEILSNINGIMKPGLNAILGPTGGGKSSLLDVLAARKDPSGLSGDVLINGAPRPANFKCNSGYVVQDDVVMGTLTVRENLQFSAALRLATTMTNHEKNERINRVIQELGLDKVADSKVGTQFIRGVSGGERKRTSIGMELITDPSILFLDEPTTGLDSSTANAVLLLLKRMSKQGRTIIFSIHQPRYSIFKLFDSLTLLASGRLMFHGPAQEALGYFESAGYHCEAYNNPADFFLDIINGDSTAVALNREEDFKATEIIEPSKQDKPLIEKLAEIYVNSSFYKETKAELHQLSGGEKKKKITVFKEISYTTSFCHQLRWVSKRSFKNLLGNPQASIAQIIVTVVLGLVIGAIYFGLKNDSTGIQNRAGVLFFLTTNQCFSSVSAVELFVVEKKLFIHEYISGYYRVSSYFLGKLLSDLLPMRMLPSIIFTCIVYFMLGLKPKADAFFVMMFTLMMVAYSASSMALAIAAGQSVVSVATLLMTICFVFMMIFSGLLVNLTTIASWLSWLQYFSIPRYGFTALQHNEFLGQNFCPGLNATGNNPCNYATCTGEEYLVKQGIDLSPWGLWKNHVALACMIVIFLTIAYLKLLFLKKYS

Turning to `COP(=S)(OC)Oc1ccc(SC)c(C)c1`, the result in experiment [1], in experiment [3], in experiment [4], in [5], in experiment [6] and in experiment [7] was inactive. For the same compound, the result in experiment [8], in [9], in experiment [10], in [12], in experiment [13] and in experiment [14] was inactive. In addition, the outcome in experiment [15] and in experiment [16] was inactive. For the same compound, the concentration at half-maximal activity (AC50) is 28.8 µM (active) in [2] and 31.8 µM (active) in experiment [11].

In the case of `CCN(CC)C(=O)SCc1ccc(Cl)cc1`, the outcome in experiment [17], in [1], in experiment [3], in experiment [4], in experiment [5] and in experiment [6] was inactive. The compound was called inactive in experiment [7], in experiment [8], in [9], in [10], in experiment [11] and in experiment [12]. Moreover, the result in experiment [13], in [14], in [15] and in experiment [16] was inactive. Besides, the AC50 in experiment [2] was 41.6 µM (active).

For `O=[N+]([O-])c1c(Cl)c(Cl)c(Cl)c(Cl)c1Cl`, the compound was called inactive in [17], in experiment [1], in experiment [3], in experiment [4], in experiment [18] and in experiment [5]. The call in [6], in experiment [8], in experiment [9], in experiment [10], in experiment [11] and in experiment [12] was inactive. The compound was classed as inactive in experiment [13], in experiment [14], in experiment [15] and in experiment [16]. Besides, the AC50 in experiment [2] was 81.3 µM (active); in experiment [7] it was 60.7 µM (active).

Usually AC50 stands for the concentration at which the activity in the assay is half-maximal.
